Measurements taken from PubChem BioAssay (NCATS).
Records with an inconclusive call do not appear. Entries that show only a call come without a potency. Unmarked numbers belong to inactive results. Calls of active or inactive are those of the source. Calls follow the shape of the dose curve; as a rule, active = well fitted inhibition curve with a large enough effect; inconclusive = small, poorly fitted or top-dose-only effect; inactive = flat fitted curve, though single readings scatter.

How the values were obtained:
[1] = target: Calcium and integrin-binding protein 1 (Homo sapiens) (UniProt Q99828); experiment: Primary qHTS for Identification of Calcium Integrin Binding Protein 1 (CIB1) Competitor (AID 1508620);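 also: GST tagged CIB1 binding a fluorescein labelled alphaIIb integrin peptide tracer; top concentration of the series differs between compounds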
Chain of Calcium and integrin-binding protein 1 (Homo sapiens) (Q99828 whole entry, looked up): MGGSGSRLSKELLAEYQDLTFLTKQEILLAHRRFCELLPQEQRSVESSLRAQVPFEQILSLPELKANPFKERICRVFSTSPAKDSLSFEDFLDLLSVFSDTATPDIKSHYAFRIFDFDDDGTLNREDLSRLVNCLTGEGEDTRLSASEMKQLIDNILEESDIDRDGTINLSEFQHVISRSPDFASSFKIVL
How it was run: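 Fluorescence polarization competition: GST-tagged CIB1 (1 uM final) preincubated with compound 15 min at room temperature, then FITC-labelled alphaIIb peptide (100 nM final) added. After 15 min at room temperature, polarization read at Ex 480/Em 540.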

[2] = Primary qHTS for inhibitors of nuclear receptor binding SET domain protein 2 (NSD2) in an isogenic RCH-ACV NSD2 p.E1099K mutant (9B) (AID 1645876); also: nearly all actives have a fitted effect of over 70% in size; also: potency is read from the fitted curve at half-maximal effect

Row | Compound | Potency [1] | Potency [2] | activity change, negative = viability loss [2]
1 | COc1cc(-c2ncn(/C=C\C(=O)OC(C)C)n2)cc(C(F)(F)F)c1 | inactive | 129 nM (active) | 
2 | CC1=CC(=O)C(=C(C)C)CC2C1CCC2(C)O (configuration not stated) | inactive | inactive | 
3 | CC1OC(OC2C(C)OC(OC3C(O)C(CO)OC(O[C@H]4CC[C@@]5(C)C(CC[C@]6(C)C5CC=C5C7[C@@H](C)[C@H](C)CC[C@]7(C(=O)O)CC[C@]56C(=O)O)C4(C)C)C3O)C(O)C2O)C(O)C(O)C1O (some centres not stated) | inactive |  | -0.763% [at 9.23 µM]
4 | C[S+](CC[C@H](N)C(=O)[O-])C[C@H]1O[C@@H](n2cnc3c(N)ncnc32)[C@H](O)[C@@H]1O (some centres not stated) | inactive | inactive | 
5 | CC(C)CC(=O)OC1OC=C(CO[C@@H]2O[C@H](CO)[C@@H](O)[C@H](O)[C@H]2O)C2CC(O)C(O)(CO)C12 (some centres not stated) | inactive | inactive | 
6 | COC(=O)C1=CO[C@@H](O[C@@H]2O[C@H](CO)[C@@H](O)[C@H](O)[C@H]2O)[C@@H]2C(CO)=CC[C@]12O | inactive | inactive | 
7 | NCCCNc1ccc(Nc2nccc(Nc3cc(C4CC4)[nH]n3)n2)cc1 | inactive | 578 nM (active) | 
8 | CN(C)CCCCC(=O)Nc1ccc(NC(=S)NC(=O)c2ccc(C(C)(C)C)cc2)cc1 | inactive | 1830 nM (active) | 
9 | CC1(C)CCC[C@]2(C)[C@H]3CC(=O)O[C@]3(C)CC[C@@H]12 | inactive | inactive | 
10 | COC(=O)C(C)C1CCC2(C)C(=O)C=CC(C)(O)C2C1O (configuration not stated) | inactive | inactive | 
11 | C[C@@H]1CC[C@]2(C(=O)OC3OC(CO)C(O)C(O)C3O)CC[C@]3(C)C(=CCC4[C@@]5(C)CC[C@H](O)[C@](C)(C(=O)O)C5CC[C@]43C)C2[C@]1(C)O (some centres not stated) | inactive | inactive | 
